# The whole screen tested about 340,000 compounds, of which about 990 (0.29%) were called active. The full list was thinned out, with actives kept by preference. Values without a mark were called inactive. Rule as the data show it: active = activation above about 18%; inactive = the rest.
# Biological target: Mu-type opioid receptor (Homo sapiens) + Delta-type opioid receptor (Homo sapiens) (UniProt P35372+P41143)
# Assay: agonists of OPRM1-OPRD1 heterodimerization, primary screen, cell-based, luminescence (AID 504326);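 also: 0% = vehicle-treated cells and 100% = reference agonist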
# Conditions: cells, at 9.3 µM, active compounds read high
# Mu-type opioid receptor (Homo sapiens) + Delta-type opioid receptor (Homo sapiens), sequence (P35372 whole entry, looked up): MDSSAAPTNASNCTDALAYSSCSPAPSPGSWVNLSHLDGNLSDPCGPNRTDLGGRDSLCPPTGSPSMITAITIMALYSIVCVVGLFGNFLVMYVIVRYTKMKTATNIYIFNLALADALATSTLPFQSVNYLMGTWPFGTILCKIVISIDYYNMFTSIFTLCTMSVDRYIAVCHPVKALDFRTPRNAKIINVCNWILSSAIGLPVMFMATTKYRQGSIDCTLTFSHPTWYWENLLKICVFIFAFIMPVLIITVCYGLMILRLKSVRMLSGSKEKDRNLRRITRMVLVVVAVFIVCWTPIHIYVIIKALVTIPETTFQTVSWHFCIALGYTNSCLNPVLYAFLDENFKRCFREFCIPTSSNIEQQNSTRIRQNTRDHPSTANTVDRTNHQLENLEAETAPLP
# Mu-type opioid receptor (Homo sapiens) + Delta-type opioid receptor (Homo sapiens), sequence (P41143 whole entry, looked up): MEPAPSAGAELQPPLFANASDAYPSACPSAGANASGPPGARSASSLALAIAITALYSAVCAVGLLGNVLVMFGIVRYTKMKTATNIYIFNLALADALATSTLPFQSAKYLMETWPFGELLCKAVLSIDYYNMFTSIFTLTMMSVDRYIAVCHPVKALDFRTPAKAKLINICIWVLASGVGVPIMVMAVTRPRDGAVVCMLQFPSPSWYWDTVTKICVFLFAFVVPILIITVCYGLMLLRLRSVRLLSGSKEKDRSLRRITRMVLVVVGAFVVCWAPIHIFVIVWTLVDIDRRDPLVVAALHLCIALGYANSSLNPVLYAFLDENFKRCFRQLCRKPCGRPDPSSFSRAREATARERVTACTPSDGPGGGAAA
row,SMILES,activation
1,COCCCNc1nc2c(-c3cccc(C(F)(F)F)c3)nnn2c2ccccc12,-0.55%
2,Clc1ccc(COn2c(-c3ccc(Cl)cc3Cl)nc3ncccc32)cc1,55.9% (active)
3,CCC(C(=O)OCC(=O)Nc1c(Cl)cc(Cl)cc1Cl)c1ccccc1 (stereo not given),6.24%
4,COc1ccc(Cc2nnc(N/N=C/c3ccccc3O)[nH]c2=O)cc1OC,-0.28%
5,O=C(NC1=CC(=O)c2ccccc2C1=O)c1ccccc1,20% (active)
6,C=C(C)COc1ccc(-c2n[nH]c(C)c2-c2ccccc2)c(O)c1,20.9% (active)
7,Cn1cccc1/C=N/NC(=O)c1ccc(OC(F)(F)C(F)F)cc1,-1.62%
8,CCCC1(C(=O)OC)NC(c2ccco2)C2C(=O)N(C)C(=O)C21 (stereo not given),-1.73%
9,O=C(NCc1ccc(Cl)c(Cl)c1)c1cccnc1,0.81%
10,COc1ccc(NC(=O)CN2C(=O)COc3ccc(S(=O)(=O)N4CCOCC4)cc32)c(OC)c1,-1.21%
11,Nc1ccc(C(=O)Nc2ccccc2N)cc1,2.04%
12,CCOc1ccc(NC(=O)CCS(=O)(=O)c2cccc3nsnc23)cc1,-1.59%
13,Cc1cccc(Oc2c([N+](=O)[O-])c(=O)n(C)c3ccccc23)c1,1.78%
14,O=C(NCCc1ccc2c(c1)OCCO2)c1cc2ccccc2o1,-0.68%
15,CCCOc1ccc(C(=O)C(CCC(CNCC)C(=O)c2ccc(OCCC)cc2)CNCC)cc1 (stereo not given),11.1%
16,O=C(NCc1ccccc1)c1onc(CSc2ccncc2)c1C(=O)NCc1ccccc1,-1.19%
17,COCC(=O)Nc1ccc(Br)cc1,-3.01%
18,Cc1ccc(NC(=O)COc2ccc(/C=C3/NC(=O)NC3=O)cc2)cc1,2.37%
19,O=C1c2cccc3c([N+](=O)[O-])ccc(c23)C(=O)N1CC1CCCO1 (stereo not given),2.93%
20,CCOc1cc(S(=O)(=O)NC2CC(C)(C)NC(C)(C)C2)ccc1F,-2.58%
21,CCN(CC(=O)Nc1ccc(S(=O)(=O)N2CCCC2)cc1)CC(=O)Nc1cccc(OC)c1,-3.32%
22,CC(=O)c1ccc(S(=O)(=O)Nc2ccc(C(=O)NCC(c3ccccc3)N(C)C)cc2)cc1 (stereo not given),0.68%
23,CCNS(=O)(=O)c1ccc(NC(=O)Nc2cccc(OC)c2)cc1,62.3% (active)

row,SMILES,activation
1,COc1ccc(/C=C2/S/C(=N/N=C3\CC4CCC3(C)C4(C)C)NC2=O)cc1 (stereo not given),0.11%
2,CCOC(=O)c1c(NC(=O)CNC2CCCc3ccccc32)sc(C(N)=O)c1C (stereo not given),9.2%
3,Cc1ccn(C(CC(=O)c2ccc(Br)cc2)C(=O)O)n1 (stereo not given),-1.91%
4,CCSC1=C(C#N)C(=O)n2c1cc1c2CCCC1,-1.61%
5,Cc1ccc(OCC(=O)Nc2ccc(N3CCN(C(=O)c4ccco4)CC3)cc2)c(C)c1,2.18%
6,CCN(CC)P(=O)(Nc1ccc(SC(F)F)cc1)c1ccc(N(C)C)cc1NC(=O)c1ccco1 (stereo not given),-0.5%
7,COCCCNC(=O)Cn1cc(/C=C(\C#N)C(=O)N2CCN(c3ccccc3)CC2)c2ccccc21,-0.49%
8,COc1cc(C(=O)N(Cc2ccc(N(C)C)cc2)C2CCS(=O)(=O)C2)cc(OC)c1OC (stereo not given),-1.82%
9,CCn1nnnc1SCC(=O)Nc1ccc(N(C)C)cc1,-1.37%
10,CC(C)NS(=O)(=O)c1ccc(NC(=O)C2CCCCC2)cc1,-1.18%
11,O=C(CSc1nnc(CN2CCCC2)n1-c1ccc(F)cc1)c1ccc2c(c1)OCO2,-2.96%
12,CN(C)c1ccc(/C=C2\NC(=S)N(Cc3ccccc3)C2=O)cc1,0.84%
13,CC(C)N(Cc1nnc(-c2ccccc2Br)o1)C(=O)c1cc(Cl)nc2ccccc12,-1.2%
14,CC1CN(CCCOc2ccccc2-c2ccccc2)CC(C)O1 (stereo not given),4.64%
15,CN(C)C(CNC(=O)Cc1ccc([N+](=O)[O-])cc1)c1ccccc1 (stereo not given),67.1% (active)
16,CCOC(=O)c1sc(NC(=O)C2CSC3(C)CCC(=O)N23)nc1C (stereo not given),-4.78%
17,CC(C)(C)OC(=O)N1CCC(NC(=O)c2[nH]cnc2C(=O)N[C@@H](Cc2ccccc2)C(=O)OCc2ccccc2)CC1,21.9% (active)
18,COC(=O)Cn1nc(-c2ccccc2)c2cc(Cl)ccc21,-1.42%
19,Oc1cccc2ccc(/C=C/c3ccc(Br)s3)nc12,1.72%
20,Cc1cc2c(cc1C)N(Cc1ccccc1)C1=NCCCN12,-3.79%
21,Cc1ccc(C(=O)NCC(c2cccs2)N(C)C)cc1S(=O)(=O)N1CCOCC1 (stereo not given),7.26%
22,COc1ccc(OC)c(CN2CCN(C(=O)CNC(=O)c3cc(C)cc(C)c3)CC2)c1,-5.2%
23,O=C(CC(=O)N/N=C\c1cccc(Cl)c1Cl)NCc1ccccc1,1.01%

row,SMILES,activation
1,O=C(c1cccc([N+](=O)[O-])c1)N1CCN(Cc2ccccc2)CC1,-2.62%
2,CC1CCCN(CCOCCOc2ccccc2-c2ccccc2)C1 (stereo not given),18.4% (active)
3,CN(Cc1ccc(F)cc1)C(=O)CN1C(=O)c2ccccc2S1(=O)=O,-2.95%
4,CCCCNC(=O)CSc1nc2n[nH]c(C)c2c(=N)n1-c1cccc(Cl)c1C,0.12%
5,Cc1ccc2nc(-c3ccncc3)cc(C(=O)Nc3ccc(OC(F)F)cc3)c2c1,8.59%
6,NS(=O)(=O)c1ccc(CCNc2nc(C(F)(F)F)nc3ccccc23)cc1,-1.85%
7,O=S(=O)(c1ccc(Br)cc1)N1CCC(c2nc3ccccc3[nH]2)CC1,1.07%
8,CC(c1ccccn1)N(C)C(=O)c1ccc2nc(Cc3cccc(Cl)c3)oc2c1 (stereo not given),-0.53%
9,Clc1ccc(-c2cc(-c3ccccn3)on2)c(Cl)c1,-0.72%
10,COC(=O)C1=C(C)N(C)C(=S)NC1c1cc(OC)ccc1OC (stereo not given),1.16%
11,Cc1ccc(NC(=O)c2oc(=O)c3ccccc3c2-c2ccccc2)c(C)c1,-0.43%
12,Cc1ccc(NC(=S)NC(NC(=O)Cc2cccc3ccccc23)C(Cl)(Cl)Cl)cc1 (stereo not given),43.3% (active)
13,Cc1ccc(S(=O)(=O)N(CC(=O)Nc2cccnc2)c2ccc(Br)cc2)cc1,24.9% (active)
14,O=C(N[C@@H](Cc1ccccc1)C(=O)OCc1ccccc1)c1nc[nH]c1C(=O)NC1CCNCC1,-2.25%
15,Cc1ccc(S(=O)(=O)N(Cc2cccc([N+](=O)[O-])c2)C(=O)N2CCN(C)CC2)cc1,2.18%
16,Cc1ccc(CNC(=O)CC(NC(=O)c2ccccc2)c2ccccc2)cc1 (stereo not given),22.7% (active)
17,CSc1sc(C)cc1C1C(C#N)=C(N)N(c2cccnc2)C2=C1C(=O)CCC2 (stereo not given),-1.23%
18,COc1ccc(NC(=O)CN(C)C(=O)c2ccc(COc3ccccc3)o2)cc1,-1.92%
19,CC(C)Cc1nnc(NC(=O)CN2C(=O)NC3(CCCCC3)C2=O)s1,-1.6%
20,O=C(Nc1ccc(OC(F)(F)F)cc1)c1ccc2c(c1)no[n+]2[O-],22% (active)
21,COc1ccc(C(CNCC(=O)Nc2ccccc2F)N(C)C)cc1 (stereo not given),149% (active)
22,COc1cc(/C=N/NC(=O)Nc2ccccc2)ccc1OCCOc1ccccc1C,28% (active)
23,CCOC(=O)c1ccccc1OC(=O)Oc1ccccc1C(=O)OCC,-2.83%

row,SMILES,activation
1,CC(C)(C)NS(=O)(=O)c1ccc(NC(=O)C2CCCO2)cc1 (stereo not given),0.39%
2,COC(=O)C1=NNC2(c3ccc(C)cc3)C(=O)N(c3cccc(C)c3C)C(=O)C12 (stereo not given),-4.85%
3,CCNC(=O)CN(c1ccc(C)cc1)S(=O)(=O)c1ccc(SC)cc1,-4.37%
4,Cc1ccc(-n2c(SCC(=O)NCCC3=CCCCC3)nc3n[nH]c(C)c3c2=N)cc1Cl,27.3% (active)
5,CC(=O)NC(NC(=S)Nc1c(C)n(C)n(-c2ccccc2)c1=O)C(Cl)(Cl)Cl (stereo not given),-0.74%
6,CN1CCN(c2ccc([N+](=O)[O-])c(Sc3nc4ccccc4[nH]3)c2)CC1,55.9% (active)
7,CN(C)C(CNC(=O)c1cc2ccccc2o1)c1ccccc1 (stereo not given),197% (active)
8,CC(OC(=O)/C=C/c1ccccc1)C(=O)Nc1ccc(C(N)=O)cc1 (stereo not given),34.1% (active)
9,COCCN(C(=O)CCC(=O)Nc1nccs1)C(C(=O)NCCC(C)C)c1ccc(F)cc1 (stereo not given),-1.57%
10,CCOC(=O)C1=C(C)c2ccccc2OC1(C)C(=O)OCC (stereo not given),-0.33%
11,C=CCOc1c2ccc(C(=O)N(CC)c3ccc(OC)cc3)cc2nn1C,0.36%
12,CCOC(=O)CC(NC(=O)C1c2ccccc2Oc2ccccc21)c1ccc(C)cc1 (stereo not given),-2.87%
13,O=C1C=C(NS(=O)(=O)c2ccccc2)C(=O)c2ccccc21,1.48%
14,CCOC(=O)Cc1ncccc1C(=O)Nc1ccc(OC(F)(F)F)cc1,-3.8%
15,CC(=O)CSc1nc(CCc2ccccc2)c(C#N)c(=O)[nH]1,-2.33%
16,Cc1ccc(CN(C(=O)c2sc3ccccc3c2Cl)C2CCS(=O)(=O)C2)cc1 (stereo not given),26.2% (active)
17,CC(C)(C)C(=O)NC(NC(=S)Nc1ccc(S(N)(=O)=O)cc1)C(Cl)(Cl)Cl (stereo not given),0.71%
18,N#CC(C(=O)c1ccc(S(=O)(=O)N2CCCCCC2)cc1)c1nc2ccccc2[nH]1 (stereo not given),24.1% (active)
19,COc1ccc(N2C(=O)c3ccccc3NC2c2ccc(OC)c(CN3CCOCC3)c2)cc1 (stereo not given),-3.57%
20,CCCCN(C(=O)COc1ccc(NC(C)=O)cc1)C1CCS(=O)(=O)C1 (stereo not given),-1.71%
21,COc1ccc(CCNC(=O)CN(c2ccccc2)S(C)(=O)=O)cc1OC,0.27%

# Source: PubChem BioAssay AID504326 (The Scripps Research Institute Molecular Screening Center, 2011)
